Results taken from PubChem BioAssay (NCATS).
Values joined by “and” are separate entries in the source; they are usually repeats but may differ in a detail not shown here. Identical values can stand only once. Unmarked numbers belong to inactive results. Results filed as inconclusive are left out. For some of these results: Potency and affinity values are given separately. Active and inactive are the calls of the source. Unless noted, the rule behind the calls is not given here.

Tests used:
[1] = Ebola virus entry assay, green fluorescence channel
[2] = Ebola virus entry assay, ratio channel
[3] = qHTS assay for small molecule agonists of the antioxidant response element (ARE) signaling pathway measured by Nrf2-dependant transcriptional activity (AID 720636; active = well fitted curve in the direction sought with a large enough effect in the repeat runs; an effect the other way counts as inactive or inconclusive; note: % of control where 0% means no effect); settings: ARE-luc HepG2, Nrf2 luciferase reporter, 16 h; series mostly up to 92.4 µM
Method in brief: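 ARE-luc HepG2 cells carrying an Nrf2-responsive luciferase reporter were plated in medium with 1% dialyzed FBS, left 6 hr at 37 C to attach, then exposed to compound for 16 hr. Luciferase luminescence was read after ONE-Glo addition.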

[4] = qHTS assay for small molecule antagonists of the retinoid-related orphan receptor gamma (ROR-gamma) signaling pathway - cell viability counter screen (AID 720652; active = well fitted curve in the direction sought with a large enough effect in the repeat runs; an effect the other way counts as inactive or inconclusive;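 note: CHO reporter cells with doxycycline-induced ROR-gamma expression; compound exposure lasted 16 hr before ATP read; % is set by controls: 0 for no effect and ±100 for the full control effect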); settings: RORgamma reporter cell line viability counter screen; series mostly up to 92.2 µM
Method in brief: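 ATP-based viability readout in the ROR-gamma reporter CHO cells after 16 hr compound exposure under doxycycline induction.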

[5] = qHTS assay for small molecule agonists of the antioxidant response element (ARE) signaling pathway measured by Nrf2-dependant transcriptional activity - cell viability counter screen (AID 720653; active = well fitted curve in the direction sought with a large enough effect in the repeat runs; an effect the other way counts as inactive or inconclusive; note: % is set by controls: 0 for no effect and ±100 for the full control effect); settings: ARE-bla HepG2 viability, CellTiter-Glo ATP luminescence, 16 h; hits give low values
Method in brief: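 Cytotoxicity counter screen: intracellular ATP quantified by CellTiter-Glo luminescence in the same ARE-bla HepG2 plates, after 16 h compound exposure and a 2 h beta-lactamase substrate step.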

[6] = qHTS Assay for Identifying Gametocytocidal Compounds (AID 743244; active = well fitted curve in the direction sought with a large enough effect; an effect the other way counts as inactive or inconclusive;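 note: % is set by controls: 0 for no effect and ±100 for the full control effect; actives lower the fluorescent signal which means gametocytes are killed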); settings: P. falciparum 3D7 stage III-V gametocytes, alamarBlue, 72 h; max response: hits give low values
Method in brief: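 Compounds are pinned into medium, gametocytes (stage III–V, 3D7, 20,000 cells/well) added, and plates held 72 h at 37 °C in 5% CO2. AlamarBlue follows for 24 h before fluorescence reading.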

[7] = qHTS assay for cell viability of HEK293 cells (AID 743288; active = well fitted curve in the direction sought with a large enough effect; an effect the other way counts as inactive or inconclusive; note: % is set by controls: 0 for no effect and ±100 for the full control effect; nearly all actives have a fitted effect of over 50% in size); settings: ATP luminescence (CellTiter-Glo), 18 h, hits give low values
Method in brief: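 ATP luminescence (CellTiter-Glo) reports metabolically competent cell number after parental HEK293 cells, 2,000/well, were treated with DMSO-dissolved compounds for 18 h at 37 C; reagent incubation 30 min, room temperature.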

[8] = qHTS for Activators of Parkin Expression: LOPAC Validation Assay (FLuc Reporter) (AID 720573; active = well fitted curve in the direction sought with a large enough effect; an effect the other way counts as inactive or inconclusive;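 note: 0% = DMSO and 100% = positive control compounds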); settings: Cell line, PRKN promoter firefly luciferase reporter, vehicle wells = 0, positive control = 100%; series mostly up to 46.1 µM
Method in brief: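 FLuc luminescence read-out from a neuronal line expressing a Parkin-promoter-driven coincidence reporter. Cells treated 24 h at 37 C, 5% CO2 with compounds at 7 concentrations; signal increase normalized to DMSO and positive control.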

[9] = molecular target: T1, Hexokinase-4 (Homo sapiens) + Glucokinase regulatory protein (Homo sapiens) (UniProt P35557+Q14397); test: qHTS assay for inhibitors of recombinant human GCK-GKRP interaction: Diaphorase-coupled assay (AID 743205; active = well fitted curve in the direction sought with a large enough effect; an effect the other way counts as inactive or inconclusive); settings: G6PDH/diaphorase resorufin fluorescence; series mostly up to 57.5 µM
Method in brief: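 Resorufin fluorescence (525/590 nm), read each minute over 30 min, reports GCK activity coupled via G6PDH and diaphorase. Reaction: 10 nM GST-GCK, 10 nM FLAG-GKRP, 5 mM glucose, 0.4 mM ATP, 0.15 mM NADP+, 0.1 mM resazurin.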

[10] = molecular target: T1, Hexokinase-4 (Homo sapiens) + Glucokinase regulatory protein (Homo sapiens); test: qHTS assay for inhibitors of recombinant human GCK-GKRP interaction: ADP-Glo assay (AID 743206; active = well fitted curve in the direction sought with a large enough effect; an effect the other way counts as inactive or inconclusive;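 note: plate controls were DMSO plus enzyme for no effect and no enzyme for full effect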); settings: ADP-Glo luminescence, 60 min, 0% = vehicle-only wells with enzyme present; series mostly up to 76.9 µM
Method in brief: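 Pin-transferred compounds meet a 15 nM GST-GCK/15 nM FLAG-GKRP/2 uM S6P mix (dispense concentrations). ATP is then added to 0.4 mM final with 5 mM glucose, and the reaction runs 60 min at room temperature. ADP is quantified luminescently.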
Throughout, for efficacy: 0% is about no effect.

T1 sequence (P35557 whole entry, looked up): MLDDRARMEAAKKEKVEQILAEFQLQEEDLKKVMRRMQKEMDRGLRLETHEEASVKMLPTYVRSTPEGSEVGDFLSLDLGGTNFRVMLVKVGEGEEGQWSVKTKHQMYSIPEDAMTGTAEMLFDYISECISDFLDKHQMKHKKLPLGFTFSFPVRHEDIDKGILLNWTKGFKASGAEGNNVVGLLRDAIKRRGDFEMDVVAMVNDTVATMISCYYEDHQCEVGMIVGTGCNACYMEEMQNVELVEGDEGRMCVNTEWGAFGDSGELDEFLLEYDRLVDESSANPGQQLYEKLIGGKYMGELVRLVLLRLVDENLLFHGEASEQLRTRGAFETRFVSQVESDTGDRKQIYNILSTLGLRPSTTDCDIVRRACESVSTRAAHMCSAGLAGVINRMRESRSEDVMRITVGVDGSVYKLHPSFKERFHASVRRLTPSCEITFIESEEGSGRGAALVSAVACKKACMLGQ
T1 sequence (Q14397 whole entry, looked up): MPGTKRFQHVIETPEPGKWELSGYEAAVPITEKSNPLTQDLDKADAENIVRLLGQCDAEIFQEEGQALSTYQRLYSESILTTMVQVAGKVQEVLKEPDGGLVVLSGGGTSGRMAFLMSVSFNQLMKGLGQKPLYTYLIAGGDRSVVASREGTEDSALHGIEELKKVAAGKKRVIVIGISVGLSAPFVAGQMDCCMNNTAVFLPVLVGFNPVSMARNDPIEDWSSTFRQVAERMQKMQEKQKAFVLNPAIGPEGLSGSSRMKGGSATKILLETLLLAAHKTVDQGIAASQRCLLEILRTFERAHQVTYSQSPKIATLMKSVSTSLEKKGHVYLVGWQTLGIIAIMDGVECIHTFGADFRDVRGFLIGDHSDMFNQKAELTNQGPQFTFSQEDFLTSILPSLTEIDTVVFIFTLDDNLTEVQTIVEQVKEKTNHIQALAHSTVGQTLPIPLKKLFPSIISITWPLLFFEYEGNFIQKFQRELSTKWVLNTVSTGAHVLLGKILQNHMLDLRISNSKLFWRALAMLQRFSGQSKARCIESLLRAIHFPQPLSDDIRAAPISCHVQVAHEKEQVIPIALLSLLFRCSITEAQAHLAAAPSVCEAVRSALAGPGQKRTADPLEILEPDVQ

## Oc1c(Br)cc(Br)c2cccnc12
[1]
  efficacy: -19.4%
[2]
  outcome: inactive

## CC(C)CCOC(=O)c1ccc(N(C)C)cc1
[1]
  efficacy: -19.6%
[2]
  outcome: inactive

## Cc1ncc([N+](=O)[O-])n1CC(C)O (stereo not drawn)
[1]
  efficacy: -13.9%
[2]
  outcome: inactive

## C=CCN1C[C@H](C)N([C@H](c2ccc(C(=O)N(CC)CC)cc2)c2cccc(OC)c2)C[C@H]1C
[1]
  efficacy: -18.5%
[2]
  outcome: inactive

## C[C@]12CCC(=O)C=C1CC[C@@H]1[C@@H]2CC[C@]2(C)C(=O)CC[C@@H]12
[3]
  outcome: inactive
[4]
  outcome: inactive
[5]
  max response: 3.62% and -13.2%
[6]
  max response: 5.73%
[7]
  max response: -2.66%
[1]
  efficacy: 19.1%
[2]
  outcome: inactive

## O=P(O)(O)OCC(O)CO (stereo not drawn)
[1]
  efficacy: 14.9%
[2]
  outcome: inactive

## CC(C(=O)O)c1ccc(C(=O)c2ccccc2)s1 (stereo not drawn)
[1]
  efficacy: -17.9%
[2]
  outcome: inactive

## CC(CC(C#N)(c1ccccc1)C(C)C)N(C)C (stereo not drawn)
[1]
  efficacy: -15%
[2]
  outcome: inactive

## Cc1ccccc1OCC(O)CO (stereo not drawn)
[1]
  efficacy: 25.5%
[2]
  outcome: inactive

## CC(CN(C)C)C(C)(O)Cc1ccc(Cl)cc1 (stereo not drawn)
[1]
  efficacy: 33.9%
[2]
  outcome: inactive

## COc1cccc2c1C(=O)c1c(O)c3c(c(O)c1C2=O)C[C@@](O)(C(=O)CO)CC3OC1CC(N2CCOC(OC)C2)C(O)C(C)O1 (stereo partly drawn)
[1]
  efficacy: 57.9%
[2]
  outcome: inactive

## CCCCOCCOC(=O)c1cccnc1
[1]
  efficacy: -26.3%
[2]
  outcome: inactive

## CCOC(=O)CC(SP(=S)(OC)OC)C(=O)OCC (stereo not drawn)
[3]
  outcome: inactive
[4]
  outcome: inactive
[5]
  max response: 25% and -5.73% and -3.35%
[6]
  max response: 7.01% and -6.6%
[7]
  max response: -11.8% and -13% and -16.1%
[1]
  efficacy: -13.3%
[2]
  outcome: inactive

## NC(=O)n1c(O)c(C(=O)c2cccs2)c2cc(Cl)ccc21
[1]
  efficacy: 15%
[2]
  outcome: inactive

## C#C[C@]1(O)CC[C@H]2[C@@H]3CCc4cc(OC5CCCC5)ccc4[C@H]3CC[C@@]21C
[1]
  efficacy: 57.3%
[2]
  AC50: 5.01 µM (active)

## CCCCCCCCCCC[C@@H](C[C@@H]1OC(=O)[C@H]1CCCCCC)OC(=O)[C@H](CC(C)C)NC=O
[1]
  efficacy: -27.6%
[2]
  outcome: inactive

## O=C(O)c1cc(O)c(O)c(O)c1
[1]
  efficacy: 15.2%
[2]
  outcome: inactive

## COc1cc(C(=O)OC(COCCC(C)C)CN2CCOCC2)cc(OC)c1OC (stereo not drawn)
[1]
  efficacy: 27.7%
[2]
  outcome: inactive

## CCC(C)(C)c1ccc(O)cc1
[3]
  outcome: inactive
[4]
  outcome: inactive
[5]
  max response: -17% and -1.76%
[6]
  max response: 15.1%
[7]
  max response: 6.76% and -11.5%
[1]
  efficacy: 13.1%
[2]
  outcome: inactive

## CC(=O)NC(=O)c1ccccc1O
[1]
  efficacy: -28.5%
[2]
  outcome: inactive

## COP(=S)(OC)SCN1C(=O)c2ccccc2C1=O
[3]
  outcome: inactive
[5]
  max response: 3.01%
[6]
  max response: -4.68%
[7]
  max response: -19.3%
[1]
  efficacy: -28.1%
[2]
  outcome: inactive

## O=C1OC(c2ccc(O)c(S(=O)(=O)O)c2)(c2ccc(O)c(S(=O)(=O)O)c2)c2c(Br)c(Br)c(Br)c(Br)c21
[6]
  max response: 21%
[1]
  efficacy: 32.9%
[2]
  outcome: inactive

## Nc1ccc(C(=O)O)cc1
[1]
  efficacy: -10.9%
[2]
  outcome: inactive

## Cc1c(F)c(N2CCNC(C)C2)cc2c1c(=O)c(C(=O)O)cn2C1CC1 (stereo not drawn)
[1]
  efficacy: -15%
[2]
  outcome: inactive

## Clc1ccc(C(c2ccc(Cl)cc2)C(Cl)(Cl)Cl)cc1
[3]
  outcome: inactive
[5]
  max response: -18.5% and -23.5%
[6]
  max response: 0.742%
[7]
  max response: -17.1%
[1]
  efficacy: 25.5%
[2]
  outcome: inactive

## ClCCN1CCCC1
[1]
  efficacy: -44.4%
[2]
  outcome: inactive

## Nc1ccc([As](=O)(O)O)cc1
[3]
  outcome: inactive
[5]
  max response: -9.13%
[7]
  max response: -4.94%
[1]
  efficacy: -24.9%
[2]
  outcome: inactive

## CC(C)Cc1ccc(CC(=O)O)cc1
[1]
  efficacy: -19.8%
[2]
  outcome: inactive

## Cc1cccc(C)c1NC(=O)c1cc(S(N)(=O)=O)c(Cl)cc1O
[1]
  efficacy: -19.2%
[2]
  outcome: inactive

## C/C(=C(\CCO)SS/C(CCO)=C(\C)N(C=O)Cc1cnc(C)nc1N)N(C=O)Cc1cnc(C)nc1N
[1]
  efficacy: -13%
[2]
  outcome: inactive

## CCN1CCCC1CN (stereo not drawn)
[1]
  efficacy: -12.7%
[2]
  outcome: inactive

## COc1ccc2c(c1OC)C(=O)O[C@H]2[C@@H]1c2cc3c(cc2CCN1C)OCO3
[8]
  outcome: inactive
[9]
  outcome: inactive
[10]
  outcome: inactive
[6]
  max response: 10.8% and 14.8%
[1]
  efficacy: 26.4%
[2]
  outcome: inactive

## O=C(O)c1ccc(S(=O)(=O)N(Cl)Cl)cc1
[1]
  efficacy: -27.5%
[2]
  outcome: inactive

## CCCCC/C=C\C/C=C\C/C=C\C/C=C\CCCC(=O)NCC(=O)O
[8]
  outcome: inactive
[9]
  outcome: inactive
[10]
  outcome: inactive
[6]
  max response: -2.03% and 7.82%
[1]
  efficacy: -13.8%
[2]
  outcome: inactive
